The whole screen tested about 320,000 compounds, of which about 1,300 (0.41%) were called active. Not shown: some 3% with an inconclusive outcome. How the calls were made is not given here. Only a sample is shown. Measured potencies and affinities stand elsewhere.

The experiment is described as follows: growth inhibition of non-replicating M. tuberculosis (AID 488890).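 Further: plate controls were DMSO cells for no effect and high antibiotic wells for full effect.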 The following applies: Mycobacterium tuberculosis non-replicating, at 25 µM, stronger effect = higher value.
Usually inhibition stands for the relative decrease from the control value, in per cent. For the molecule `CCc1cccc(C)c1NC(=O)CN(C)Cc1ccccc1F`, the inhibition came out at 23.6%.

With `C[C@H](CO)N1C[C@H](C)[C@@H](CN(C)C(=O)Nc2ccc(C(F)(F)F)cc2)Oc2c(NC(=O)Nc3ccccc3)cccc2C1=O`, the inhibition came to 32.4%.

Consider `Cc1ccc(OCCCCN2CCC(C)CC2)c(Br)c1`, for which the inhibition amounted to 49.3%.

For `CC1CCN(CCCOc2ccc(Br)cc2Cl)CC1`, the inhibition was 33.5%.

As for `Cc1ccc(C)c(NC(=S)NCCc2c[nH]c3ccccc23)c1`, the inhibition amounted to 67%.

Consider `NC(=O)CSc1nc2ccc([N+](=O)[O-])cc2[nH]1`, for which the inhibition was determined as 3.31%.

In the case of `Clc1ccc2nc(CSc3ncn[nH]3)cn2c1`, the inhibition is -31.7%.

With `c1ccc2[nH]c(SCc3cn4ccccc4n3)nc2c1`, the inhibition is -0.59%.

`O=[N+]([O-])c1ccc2nc(SCc3cn4cccnc4n3)[nH]c2c1`: the inhibition was -20.2%.

Consider `CCC(CO)NCc1sccc1C` (stereo not drawn), for which the inhibition is -5.31%.

For `Cc1cccc(C(=O)NC(=S)Nc2ccc(S(=O)(=O)N3CCN(C)CC3)cc2)c1`, the inhibition stood at 52.2%.

Turning to `Cc1c(O)ccc(/C=N/Nc2ncccc2[N+](=O)[O-])c1O`, the inhibition is -1.95%.

`O=C(N/N=C/c1cc(Cl)cc([N+](=O)[O-])c1O)c1cc(-c2ccccn2)nc2ccccc12`: the inhibition amounted to 4.78%.

Regarding `Cc1cc(C(=O)N/N=C/c2cc(Cl)cc([N+](=O)[O-])c2O)c2ccccc2n1`, the inhibition was 54.6%.

For `COc1cc(/C=N/Nc2nc3ccccc3s2)cc([N+](=O)[O-])c1O`, the inhibition came to 22%.

Turning to `O=[N+]([O-])c1cc(/C=N\Nc2ccccn2)ccc1Cl`, the inhibition is -14.6%.

`COc1cccc(/C=N/Nc2ncccc2[N+](=O)[O-])c1OC`: the inhibition stood at 1.4%.

In the case of `CN(C(=O)COC(=O)c1ccccc1SCC(=O)N1CCCC1)C1CCS(=O)(=O)C1` (stereo not drawn), the inhibition is -9.96%.

Turning to `Cc1ccccc1CCNC(=O)C1CC(O)CN1C(=O)Nc1ccccc1` (stereo not drawn), the inhibition was -7.09%.

As for `O=S(=O)(NCc1ccccc1F)c1cccc(S(=O)(=O)N2CCOCC2)c1`, the inhibition is -6.99%.

Consider `O=C(NC(=S)Nc1ccc(Cl)cn1)c1cc([N+](=O)[O-])ccc1N1CCOCC1`, for which the inhibition came to 5.35%.

Consider `Cc1ccc(S(=O)(=O)N2CCN(C(=O)c3ccccc3)CC2)cc1`, for which the inhibition is 9.38%.

As to `COc1ccc(CCNC(=O)C(=O)c2c(C)[nH]c3ccccc23)cc1`, the inhibition stood at 12%.

Take `O=C(NCCc1ccccc1)c1ccc(Br)o1`: the inhibition was found to be 73.4%.

Regarding `NC(=O)NCCC1=CCCCC1`, the inhibition was -8.64%.

As for `O=C(NCCC1=CCCCC1)c1ccc(Cl)cc1`, the inhibition amounted to 76.5%.

With `COc1ccc(C(=O)NCCC2=CCCCC2)cc1`, the inhibition worked out at 71.4%.

For `CCN(CC)C(=O)c1cccc(NC(=O)c2cc(-c3ccccn3)nc3ccccc23)c1`, the inhibition worked out at 57%.

On to `Cc1nnc2sc(SCC(=O)Nc3ccc(Br)cc3)nn2c1=O`, for which the inhibition is -4.78%.

With `CCOc1ccccc1C(=O)NC1CC2CCCC(C1)N2C1CC1` (stereo not drawn), the inhibition amounted to 0.26%.

Take `CCOc1ccc(S(=O)(=O)N2CCOCC2)cc1NC(=O)CN1C(=O)NC(C)(c2ccccc2)C1=O` (stereo not drawn): the inhibition stood at 6.19%.

Take `Nc1ncnc(Sc2ccccc2)c1[N+](=O)[O-]`: the inhibition is 67.8%.

`Cc1nc(Sc2ccccc2)c(C#N)c(C)c1[N+](=O)[O-]`: the inhibition is 16.8%.

Take `C#CCN(CC=C)C(=O)c1ccc(OC2CCN(S(=O)(=O)N(C)C)CC2)cc1`: the inhibition was -9.64%.

Regarding `Cc1ccnc(NC(=O)C2COc3ccccc3O2)c1` (stereo not drawn), the inhibition was found to be 2.12%.

Take `O=C(COC(=O)C1COc2ccccc2O1)Nc1cccc(Cl)c1` (stereo not drawn): the inhibition was 6.42%.

Turning to `O=C(C1COc2ccccc2O1)N1CCCC1` (stereo not drawn), the inhibition was 70.2%.

For `O=C(CCC1COc2ccccc2O1)Nc1ccc(Cl)cn1` (stereo not drawn), the inhibition came to 79.7%.

With `O=C(Nc1ccccn1)C1COc2ccccc2O1` (stereo not drawn), the inhibition was determined as 77%.

In the case of `Cc1cccc(NC(=O)C2COc3ccccc3O2)n1` (stereo not drawn), the inhibition amounted to 75.7%.

On to `CC1CCCN(C(=O)C2COc3ccccc3O2)C1` (stereo not drawn), for which the inhibition is 57.7%.

Take `O=C(Nc1ccncc1)C1COc2ccccc2O1` (stereo not drawn): the inhibition was determined as 29.1%.

For the molecule `CCOC(=O)CNC(=O)CN1CCC(c2nc3ccccc3[nH]2)CC1`, the inhibition is -5.38%.

On to `COc1ccc(N/C=C/C(=O)c2ccc(Oc3ncccn3)cc2)cc1`, for which the inhibition is -0.22%.

With `C/C(CC(=O)NC1CCCCC1)=N\NC(=O)Cc1ccc(-c2ccccc2)cc1`, the inhibition was determined as 9.13%.

As to `O=C(C1=C[C@@H](c2ccccc2)C[C@@H](OCc2ccc(CO)cc2)O1)N1CCN(Cc2ccc3c(c2)OCO3)CC1`, the inhibition came to 38.2%.

On to `O=C(CNC(=O)Cc1ccccc1)NCC(=O)OCc1ccc(C(=O)c2ccccc2)cc1`, for which the inhibition is 4.67%.

On to `COc1ccc(-n2nc(C(=O)NCC(=O)NCc3cccc(F)c3)c3ccccc3c2=O)cc1Cl`, for which the inhibition was -7.9%.

On to `O=S(=O)(c1ccc2nc(COc3ccccc3)[nH]c2c1)N1CCOCC1`, for which the inhibition is -3.8%.

With `CC(C)(C)C(=O)CN1C2=NCCCN2c2ccccc21`, the inhibition came out at 12.1%.

As for `CCOc1ccc(N(CC(=O)NCc2ccccc2)S(=O)(=O)c2ccc(C)cc2)cc1`, the inhibition turned out to be 0.73%.

For the molecule `CCN(CC1COc2ccccc2O1)C(=S)NC1CC2CCC1C2` (stereo not drawn), the inhibition was 0.66%.

As for `COC(=O)c1ccc(C)c(NC(=O)C2COc3ccccc3O2)c1` (stereo not drawn), the inhibition came out at 57.8%.

Consider `COC(=O)c1ccccc1NC(=O)C1COc2ccccc2O1` (stereo not drawn), for which the inhibition was 59.7%.

With `CC1CCCC(NC(=O)C2COc3ccccc3O2)C1C` (stereo not drawn), the inhibition is 17.1%.

For the molecule `Cc1[nH]c2ccccc2c1C(=O)C(C)OC(=O)c1ccccc1NCCO` (stereo not drawn), the inhibition is 17.8%.

For `CCCCN(Cc1ccco1)S(=O)(=O)c1csc(C(N)=O)c1`, the inhibition came to 38.5%.

Consider `CSc1ccccc1C(=O)N(C)C(c1ccccc1)c1ccccc1`, for which the inhibition was 13.8%.

These data come from PubChem BioAssay AID488890 (Southern Research Specialized Biocontainment Screening …, 2010).
